Test results published in PubChem BioAssay (NCI).
The panel holds about 83,000 compounds, 20% with a hit somewhere; the sample as a whole holds those more often.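 Step 1: grow cells in 96-well plates. Step 2: add test compound at a single concentration. Step 3: incubate 48 h. Step 4: record percent growth.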 Active and inactive are the calls of the source. The calls were made as follows: active = growth percent below 10; inactive = the rest.

Tests used:
Assay in all cases: NCI-60 one-dose screen, 48 h (100 = growth as untreated, 0 = no growth, -100 = all killed)
Conditions in all cases: 10 µM unless noted
NCI-H23 lung = system: NCI-H23 lung
NCI-H226 lung = system: NCI-H226 lung
NCI-H322M lung = system: NCI-H322M lung
HOP-62 NSCLC = system: HOP-62 NSCLC
NCI-H460 lung = system: NCI-H460 lung
HOP-92 NSCLC = system: HOP-92 NSCLC
NCI-H522 lung = system: NCI-H522 lung
A549/ATCC NSCLC = system: A549/ATCC NSCLC
786-0 renal = system: 786-0 renal
COLO 205 colon = system: COLO 205 colon
DU-145 prostate = system: DU-145 prostate
K-562 leukemia = system: K-562 leukemia
MALME-3M melanoma = system: MALME-3M melanoma
MDA-MB-231 breast = system: MDA-MB-231 breast
RXF 393 renal = system: RXF 393 renal
SF-268 CNS = system: SF-268 CNS
SF-295 CNS = system: SF-295 CNS
SF-539 CNS = system: SF-539 CNS
UACC-257 melanoma = system: UACC-257 melanoma
M14 melanoma = system: M14 melanoma

Structure (SMILES) | growth (NCI-H23 lung) | growth (NCI-H226 lung) | growth (NCI-H322M lung) | growth (HOP-62 NSCLC) | growth (NCI-H460 lung) | growth (HOP-92 NSCLC) | growth (NCI-H522 lung) | growth (A549/ATCC NSCLC) | growth (786-0 renal) | growth (COLO 205 colon) | growth (DU-145 prostate) | growth (K-562 leukemia) | growth (MALME-3M melanoma) | growth (MDA-MB-231 breast) | growth (RXF 393 renal) | growth (SF-268 CNS) | growth (SF-295 CNS) | growth (SF-539 CNS) | growth (UACC-257 melanoma) | growth (M14 melanoma)
BrC1=C(Br)C(Br)(Br)C(Br)=C1Br | 93% (inactive) | 91.7% (inactive) | 107% (inactive) | 101% (inactive) | 102% (inactive) | 105% (inactive) | -15.2% (active) | 95.2% (inactive) | 82.4% (inactive) | 69.6% (inactive) | 106% (inactive) | 32.9% (inactive) | 106% (inactive) | 73.7% (inactive) | 75.1% (inactive) | 97.8% (inactive) | 113% (inactive) | 82.2% (inactive) | 84.7% (inactive) | 65.2% (inactive)
CCCn1nc(C(=O)N2CCCCC2)c2c1CCC(N1CCC(c3ccncc3)CC1)C2 (stereo not given) | 105% (inactive) | 116% (inactive) | 108% (inactive) | 113% (inactive) | 110% (inactive) | 111% (inactive) | 90.5% (inactive) | 102% (inactive) | 101% (inactive) | 115% (inactive) | 105% (inactive) | 101% (inactive) | 115% (inactive) | 118% (inactive) | 117% (inactive) | 97% (inactive) | 106% (inactive) | 107% (inactive) | 102% (inactive) | 97.3% (inactive)
COc1ccc(/C(C)=C(\c2ccc(OCCN3CCCCCC3)cc2)c2ccc(OC(=O)C3CCCCC3)cc2)cc1 | -74% (active) | -62.4% (active) | 5.75% (active) | -73.4% (active) | -65.6% (active) | -88.9% (active) | -67.6% (active) | -32.9% (active) | -84.2% (active) | -63% (active) | -12.1% (active) | -23.5% (active) | -81.2% (active) | -84.1% (active) | -83.1% (active) | -30.6% (active) | -90.3% (active) | -85.4% (active) | -71.4% (active) | -70.4% (active)
CCCCCCCCCCCCCCCC(=O)O[C@@H]1[C@@H](O)[C@@H](O)C([C@H](NC(=O)[C@@H]2C[C@@H](CCC)CN2C)[C@H](C)Cl)O[C@@H]1SC (stereo not given in full) | 102% (inactive) | 91.2% (inactive) | 97.8% (inactive) | 101% (inactive) | 110% (inactive) | 118% (inactive) | 130% (inactive) | 102% (inactive) | 91.8% (inactive) | 103% (inactive) | 114% (inactive) | 100% (inactive) | 87.1% (inactive) | 110% (inactive) | 106% (inactive) | 105% (inactive) | 104% (inactive) | 92% (inactive) | 105% (inactive) | 98.9% (inactive)
N#CC1=C(N)Oc2c(sc3c(Br)cccc23)C1c1ccccn1 (stereo not given) | 53.3% (inactive) | 41.2% (inactive) | 51.1% (inactive) | 30.9% (inactive) | 20.4% (inactive) | 35.3% (inactive) | -14.1% (active) | 40.1% (inactive) | 27.2% (inactive) | 6.4% (active) | 51.2% (inactive) | 15.2% (inactive) | 45.4% (inactive) | 59.8% (inactive) | 13.5% (inactive) | 41.5% (inactive) | 18% (inactive) | 6.33% (active) | 51.1% (inactive) | 28.1% (inactive)
COC(=O)c1nc(-c2ccc(C)cc2)oc1Sc1ccc(C)cc1 | 105% (inactive) | 104% (inactive) | 99.2% (inactive) | 94% (inactive) | 107% (inactive) | 87.9% (inactive) | 78.7% (inactive) | 97.6% (inactive) | 95.7% (inactive) | 102% (inactive) | 110% (inactive) | 82% (inactive) | 122% (inactive) | 96.1% (inactive) | 108% (inactive) | 103% (inactive) | 114% (inactive) | 96.8% (inactive) | 102% (inactive) | 93.2% (inactive)
CC12OC(CC(O)C1O)n1c3ccccc3c3c4c(c5c6ccccc6n2c5c31)C(=O)N(CCN1CCOCC1)C4=O (stereo not given) | -6.63% (active) | -35.6% (active) | 14.5% (inactive) | -11.7% (active) | -12.5% (active) | 19.6% (inactive) | -16.3% (active) | -31.8% (active) | 1.94% (active) | -2.3% (active) | 3.22% (active) | 7.56% (active) | -18% (active) | 44.2% (inactive) | -6.91% (active) | 17.9% (inactive) | -14.5% (active) | 6.03% (active) | 14.7% (inactive) | -3.54% (active)
CCCCCCCCn1ccc2cc(NC(=O)CN3CCN(c4nc(C)cc(N5CCCCC5)n4)CC3)ccc21 | 86% (inactive) | 86.1% (inactive) | 101% (inactive) | 100% (inactive) | 93.7% (inactive) | 102% (inactive) | 76.7% (inactive) | 83.4% (inactive) | 88.4% (inactive) | 84.7% (inactive) | 95.2% (inactive) | 56% (inactive) | 112% (inactive) | 85.7% (inactive) | 86.9% (inactive) | 93.3% (inactive) | 103% (inactive) | 105% (inactive) | 115% (inactive) | 90.6% (inactive)
O=C(c1ccc(Nc2nccc(NCCCNc3ccnc4cc(Cl)ccc34)n2)cc1)N1CCCCC1 | 32.4% (inactive) | 84.9% (inactive) | 57.6% (inactive) | 57.5% (inactive) | 11.3% (inactive) | 64.3% (inactive) | 38.2% (inactive) | 19.1% (inactive) | 32.9% (inactive) | 27.2% (inactive) | 39.1% (inactive) | 18.8% (inactive) | 17.2% (inactive) | 36.2% (inactive) | 61% (inactive) | 36.5% (inactive) | 37.2% (inactive) | 35.5% (inactive) | 36.7% (inactive) | 35% (inactive)
Cc1nc2sc(C(=O)Nc3cccc(Cl)c3C)c(N)c2cc1C(O)c1ccccc1 (stereo not given) | 19.8% (inactive) | 43.5% (inactive) | 49.8% (inactive) | 33.6% (inactive) | 3.15% (active) | 30% (inactive) | 4.83% (active) | 16.2% (inactive) | 16.5% (inactive) | -0.762% (active) | 10.7% (inactive) | 6.05% (active) | 50.2% (inactive) | 15.3% (inactive) | 46.2% (inactive) | 24% (inactive) | 26.9% (inactive) | 0.0688% (active) | 57% (inactive) | 7.42% (active)
CCc1c2c(nc3ccc(OCc4ccc(B5OC(C)(C)C(C)(C)O5)cc4)cc13)-c1cc3c(c(=O)n1C2)COC(=O)[C@]3(O)CC | -23.1% (active) | -44% (active) | 6.44% (active) | -4.19% (active) | 1.68% (active) | -9.71% (active) | 3.47% (active) | 10.8% (inactive) | 10.6% (inactive) | 18.8% (inactive) | 3.05% (active) | 19.8% (inactive) | -6.1% (active) | 34.2% (inactive) | -25.7% (active) | 5.96% (active) | 5.44% (active) | -35.6% (active) | -9.18% (active) | 2.91% (active)
CC(=O)N1N=C(c2ccc(Nc3nc(Nc4ccc(F)cc4)nc(Nc4ccc(F)cc4)n3)cc2)CC1c1ccccc1 (stereo not given) | 90% (inactive) | 102% (inactive) | 92.5% (inactive) | 85.9% (inactive) | 92.3% (inactive) | 58.3% (inactive) | 89.4% (inactive) | 86.4% (inactive) | 78.5% (inactive) | 68.5% (inactive) | 116% (inactive) | 80.1% (inactive) | 76.2% (inactive) | 80.1% (inactive) | 60.6% (inactive) | 86.1% (inactive) | 132% (inactive) | 110% (inactive) | 108% (inactive) | 85% (inactive)
O=C([C@H]1C[C@H]1c1ccc(S(F)(F)(F)(F)F)cc1)N1CCN(c2cc(Cl)ccc2C(F)(F)F)CC1 | 91.2% (inactive) | 75.7% (inactive) | 90.1% (inactive) | 102% (inactive) | 95.6% (inactive) | 88.3% (inactive) | 70.7% (inactive) | 81.5% (inactive) | 89.3% (inactive) | 101% (inactive) | 104% (inactive) | 74.2% (inactive) | 89.7% (inactive) | 97.2% (inactive) | 91.8% (inactive) | 90.2% (inactive) | 92.6% (inactive) | 107% (inactive) | 94.9% (inactive) | 90.7% (inactive)
N#Cc1c(N)nnn1Cc1cc(=O)oc2ccc(O)cc12 | 106% (inactive) | 95.7% (inactive) | 110% (inactive) | 106% (inactive) | 107% (inactive) | 95.7% (inactive) | 89.6% (inactive) | 98.7% (inactive) | 106% (inactive) | 118% (inactive) | 108% (inactive) | 96.1% (inactive) | 108% (inactive) | 112% (inactive) | 98.8% (inactive) | 103% (inactive) | 102% (inactive) | 104% (inactive) | 101% (inactive) | 105% (inactive)
C=C[C@]1(C)C=C2CC[C@@H]3C(C)(C)C(=O)CC[C@@]3(C)[C@@H]2CC1 | 104% (inactive) | 126% (inactive) | 77% (inactive) | 105% (inactive) | 109% (inactive) | 97.7% (inactive) | 94.6% (inactive) | 101% (inactive) | 98.6% (inactive) | 116% (inactive) | 108% (inactive) | 95.3% (inactive) | 1.04% (active) | 111% (inactive) | 127% (inactive) | 97.6% (inactive) | 101% (inactive) | 103% (inactive) | 106% (inactive) | 103% (inactive)
